The values that follow come from PubChem BioAssay (NCATS).

Results filed as inconclusive are left out. Unmarked numbers belong to inactive results. Activity calls are given as the source filed them. Calls come from the whole dose curve; as a rule, active = well fitted curve in the direction sought with a large enough effect; inconclusive = small, poorly fitted or top-dose-only effect, or another doubt; inactive = no such curve, though single readings can be large; an effect the other way counts as inactive or inconclusive.

Experiment [1] in a line: UWB1.289 Cancer Cell Toxicity qHTS against the NCATS CANVASS Library (AID 1347347). Note: nearly all actives have a fitted effect of over 60% in size. Note: potency is the fitted concentration of half-maximal effect. The procedure, abridged: (§1)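 Step one: seed 1000 cells per well. Step two: incubate 4 h. Step three: add test compounds in 11 concentrations. Step four: culture 72 h, then add CellTiter-Glo and record luminescence after 15min.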
The nature of experiment [2]: SW1088 Cancer Cell Toxicity qHTS against the NCATS CANVASS Library (AID 1347350). Note: nearly all actives have a fitted effect of over 75% in size. Note: potency is the fitted concentration of half-maximal effect. The procedure, abridged:
as §1
(In general: In qHTS, concentration-response curves come from the screen itself.)

Experiment [3] in a line: A2780 Cisplatin Sensitive Ovarian Cancer Cell Toxicity qHTS against the NCATS CANVASS Library (AID 1347353). Note: nearly all actives have a fitted effect of over 60% in size. In outline: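 Luminescent ATP content (ATPLite, 10 min at room temperature) served as the read-out after cells had been exposed to compounds for 72 hours at 37 °C. Dosing followed an 11-point concentration series.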
Experiment [4] is described as follows: UWB1.289-WTBRCA1 Cancer Cell Toxicity qHTS against the NCATS CANVASS Library (AID 1347354). In outline: (§2)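 Luminescent ATP read-out (CellTiter-Glo, 15min at room temperature) measures survival after cells face an 11-point compound series for 72 hours at 37 degrees C/5% CO2.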
Experiment [5] in a line: HEK-293 Cancer Cell Toxicity qHTS against the NCATS CANVASS Library (AID 1347355). For outcome: series mostly up to about 46 µM. Note: nearly all actives have a fitted effect of over 65% in size. Note: potency is the fitted concentration of half-maximal effect. In outline: as §2
For experiment [6], the system named is NAD(P)H diaphorase (Clostridium kluyveri). Description: Diaphorse counterscreen qHTS: Assay Interference Panel against the NCATS CANVASS Library (AID 1347362). In outline:
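Clostridium kluyveri diaphorase in PBS + 0.01% Tween-20 preincubated 15 min with compounds. Resazurin and NADH then added for 5 min at room temperature in the dark; resorufin fluorescence read (ex 525, em 598).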
For orientation: Counterscreens check selectivity or assay interference.

A short description of experiment [7]: KB-8-5-11 Cancer Cell Toxicity qHTS against the NCATS CANVASS Library (AID 1347364). Note: nearly all actives have a fitted effect of over 75% in size. In outline: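 Plate 500 KB-8-5-11 cells per well in DMEM + 10% FBS, add compounds by pin transfer, incubate 72 hr at 37C. Add CellTiter-Glo, wait 10 minutes at room temperature, read luminescence.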
Experiment [8] can be described thus: SDT Cancer Cell Toxicity qHTS against the NCATS CANVASS Library (AID 1347365). Note: nearly all actives have a fitted effect of over 60% in size. Note: potency is the fitted concentration of half-maximal effect. The procedure, abridged:
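qHTS, SDT dog glioma line, 500 cells/well; cpds 11 pts; 72 hr, 37C, 5% CO2; CellTiterGlo ATP luminescence.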

Experiment [9] in a line: KB-3-1 Cancer Cell Toxicity qHTS against the NCATS CANVASS Library (AID 1347366). Note: nearly all actives have a fitted effect of over 75% in size. Note: potency is the fitted concentration of half-maximal effect. In outline: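 KB-3-1 cells (500 cells/well) in DMEM + 10% FBS were treated with compounds for 72 hr at 37C, 5% CO2. Viability was read as CellTiter-Glo luminescence after 10 minutes at room temperature.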
Experiment [10] is described as follows: qHTS for Hypoxia signaling pathway (HIF-1) antagonists against the NCATS CANVASS Library (AID 1347374). Note: nearly all actives have a fitted effect of over 60% in size. Note: potency is the fitted concentration of half-maximal effect. The procedure, abridged: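 HRE-bla ME-180 cells in medium with 0.5% dialyzed FBS received compounds (11-point series) plus CoCl2 (60 uM addition stock) for 17 hrs at 37C. Beta-lactamase activity read with CCF4 (405 nm ex, 460/530 nm em); CellTiter-Glo viability measured in same wells.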

The nature of experiment [11]: qHTS for Hypoxia signaling pathway (HIF-1) agonists against the NCATS CANVASS Library (AID 1347375). In outline: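 ME-180 HRE-bla reporter cells; 2,000/well, 0.5% dialyzed FBS; cpd added after 5 h, 17 h 37C/5% CO2; CCF4-AM 2 h RT; FRET 460/530 nm; CellTiter-Glo viability same wells, 30 min.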
A short description of experiment [12]: DH5-alpha competent E. coli microbial cell viability qHTS against the NCATS CANVASS Library (AID 1347377). The settings on record: outcome: dose series up to 46.1 µM unless noted. In outline:
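qHTS, 11-pt; E. coli DH5-alpha, 0.2 OD; o/n 37C/5% CO2; BacTiter-Glo, 20 min RT; luminescence.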

The nature of experiment [13]: qHTS for H2AX Agonists against the NCATS CANVASS Library (AID 1347378). The procedure, abridged:
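CHO-K1 cells were plated overnight at 37C, then exposed to compounds (concentration series, 0.76% DMSO final) for 3 hr at 37C. Lysates received Eu-cryptate anti-pH2AX (S139) and d2 anti-H2AX antibodies; after 24 hr at room temperature, TR-FRET 665/620 nm ratio was read.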

Experiment [14] is described as follows: qHTS for Activators of p53 Stress Response Pathway screened against the NCATS CANVASS Library (AID 1347388). In outline:
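p53RE-bla HCT-116 cells (4000/well) were pre-incubated for 5 h, then treated with compound (11 points) for 16 h at 37C. After 2 h with CCF4, the 460/530 nm ratio gave reporter activation; CellTiter-Glo measured viability.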

The nature of experiment [15]: Secretion counterscreen for inhibitors of the SERCaMP assay screened against the NCATS CANVASS Library (AID 1347390).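 Note: light from luciferase secreted into medium read as a measure of general secretion; series mostly up to about 77 µM.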 The procedure, abridged: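 SH-SY5Y cells expressing constitutively secreted GLuc, 1000 cells/well, attached 4 h at 37C, then exposed to compounds (0.001 - 77 uM, 11-pnt series) for 20 h. Coelenterazine added; luminescence read to flag secretory-pathway interferers.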

Experiment [16] is described as follows: qHTS for activators of dead-cell proteases activity screened against the NCATS CANVASS Library (AID 1347392).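 Note: luminescence from protease leaking out of membrane-damaged cells cleaving impermeant substrate; rising signal means more cytotoxicity.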 In outline: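 HepG2 cells, 2000/well, attached 18 h at 37C, then exposed to compounds (11-point qHTS) for 5 h. Dead-cell protease release read as luminescence from cell-impermeant AAF-aminoluciferin substrate after 15 min at room temperature.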
Experiment [17] can be described thus: qHTS for inhibitors of ER calcium dysfunction: SERCaMP assay screened against the NCATS CANVASS Library (AID 1347393).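 Note: series mostly up to about 77 µM; lower secreted reporter signal means inhibitor of ER calcium depletion; nearly all actives have a fitted effect of over 40% in size.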 The procedure, abridged:
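SH-SY5Y GLuc-SERCaMP, 1000 cells/well, 4 h attach; cpd 16 h, 37C/5% CO2; thapsigargin (added as 6x 600 nM) 4 h; coelenterazine; luminescence. Reduced reporter release = ER Ca stabilization.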

A short description of experiment [18]: qHTS for inhibitors of Wild type Zika virus screened against the NCATS CANVASS Library (AID 1347396).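 Note: ATP luminescence of surviving cells so rescue from viral cell killing; series mostly up to about 46 µM.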 The procedure, abridged: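 Vero 766 cells, 1000/well, o/n attach; cpds pin-transferred (11-pt qHTS); WT Zika added; 72 h, 37C, 5% CO2; CellTiter Glo lumi. Uninfected + vehicle = 100% inhibition.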
The nature of experiment [19]: Viability qHTS for inhibitors of the SERCaMP assay screened against the NCATS CANVASS Library (AID 1347400). Note: series mostly up to about 92 µM; nearly all actives have a fitted effect of over 70% in size. In outline: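 SH-SY5Y SERCaMP MJH297 cells, 1000/well; 4 h settle, 37C/5% CO2; pin-transferred cpds; 48 h; CellTiter-Glo lum. Pos ctrl bortezomib 0.0001 - 4.6 uM.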
The nature of experiment [20]: Redox Reaction Profiling qHTS: Assay Interference Panel against the NCATS CANVASS Library (AID 1347401). The procedure, abridged: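 Compounds in 11-point series incubated with 5 uM resazurin and 200 uM DTT in 50 mM HEPES pH 7.3, 50 mM NaCl. Resorufin fluorescence (Ex 525/Em 598) read before and after 15 min in the dark.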

In the case of `C1=C2CCCN[C@@H]2[C@@H]2CCN3CCCC[C@@H]3[C@H](C1)C2`, the Potency entry in [1], in experiment [2], in experiment [3], in experiment [4], in [5] and in experiment [6] was “inactive” in each case. Moreover, the Potency result in experiment [7], in experiment [8], in experiment [9], in experiment [10], in [11] and in [13] was “inactive” throughout. In addition, the Potency result in experiment [14], in [15], in [16], in experiment [17], in experiment [18] and in [19] was “inactive” throughout. Further, in experiment [20], the Potency entry is “inactive”. In experiment [12], the outcome was inactive.
Regarding `COc1cc(/C=C2/C(=O)N(c3ccc(O)cc3C(=O)O)[C@H](c3ccc(O)c(OC)c3)C2C(=O)Nc2ccc(O)cc2C(=O)O)ccc1O` (stereo partly specified), the Potency entry in experiment [1], in experiment [2], in experiment [3], in [4], in [5] and in [6] was “inactive” each time. Further, the Potency result in experiment [7], in experiment [8], in experiment [9], in experiment [11], in [13] and in [14] was “inactive” in each case. The Potency entry in experiment [15], in experiment [16], in experiment [17], in experiment [18] and in experiment [19] was “inactive” throughout. Moreover, in [10], the Potency was 8.38 µM (active). Moreover, the outcome in [12] was inactive.
Take `Cc1cc(O)cc2oc(C[C@H](C)O)cc(=O)c12`: the Potency result in [1], in experiment [2], in experiment [3], in experiment [4], in experiment [5] and in [6] was “inactive” throughout. For the same molecule, the Potency result in [7], in [9], in experiment [10], in experiment [11], in experiment [13] and in [14] was “inactive” in each case. The Potency result in experiment [15], in experiment [16], in experiment [17], in [18], in experiment [19] and in experiment [20] was “inactive” throughout. Also, the Potency in experiment [8] was 1.48 µM (active). The result in experiment [12] was inactive.
For the molecule `C[C@@H](CCC[C@]1(C)C(=O)C=C[C@]23C[C@H]4C[C@H](O[C@@]4(C)C2)C31)C(=O)N[C@@H](CO)C(=O)O` (stereo partly specified), the Potency entry in [1], in experiment [2], in [3], in [4], in experiment [5] and in [6] was “inactive” throughout. The Potency entry in experiment [7], in experiment [8], in [9], in experiment [10], in experiment [11] and in experiment [13] was “inactive” in each case. Also, the Potency result in experiment [14], in experiment [15], in [16], in experiment [17], in experiment [18] and in [19] was “inactive” in each case. In addition, the Potency result in experiment [20] was “inactive”. Further, the result in [12] was inactive.
As to `CCCCCCCCC[C@@H]1C[C@@H]2CC[C@H]3[C@@H](C(=O)OCCCCN=C(N)N)[C@@H](C)N=C(N1)N23`, the Potency in [1] is 10.3 µM (active); in [2], 13.1 µM (active); in experiment [5], 11.5 µM (active); in experiment [8], 2.58 µM (active); in experiment [9], 0.578 µM (active). The Potency result in [6], in experiment [14], in [15], in experiment [16], in experiment [17] and in [18] was “inactive” throughout. Moreover, the Potency entry in [19] and in experiment [20] was “inactive” each time.
As to `O=c1cc(-c2ccc(O)cc2)oc2c([C@@H]3OC(CO)[C@H](O)[C@@H](O)[C@H]3O)c(O)cc(O)c12` (stereo partly specified), the Potency result in experiment [1], in [2], in experiment [3], in experiment [4], in experiment [5] and in [6] was “inactive” throughout. Moreover, the Potency entry in [7], in experiment [8], in [9], in experiment [10], in experiment [11] and in [13] was “inactive” each time. Further, the Potency result in experiment [14], in experiment [16], in experiment [17], in experiment [18], in experiment [19] and in [20] was “inactive” in each case. Besides, the result in [12] was inactive.
